# Tau fibril FP = inhibitors of human tau fibril formation. P10636. K18 P301L tau heparin fibrillization, Alexa594 FP, 6 h. Potency, µM (series often up to 57.7 µM), for the others: at the top dose activity, negative = inhibition, actives largely listed as inhibitors. 280,000 compounds, 0.39% hits; also: potency is read from the fitted curve at half-maximal effect; nearly all actives have a fitted effect of over 55% in size
# Target sequence (P10636 561-689 P618L limits assumed): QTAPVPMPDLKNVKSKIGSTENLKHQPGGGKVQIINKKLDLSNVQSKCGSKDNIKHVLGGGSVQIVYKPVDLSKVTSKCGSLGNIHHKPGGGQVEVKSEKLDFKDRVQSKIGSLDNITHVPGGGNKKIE
#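 Quantitative HTS format: compounds meet 15 uM recombinant K18 P301L tau and Alexa 594-tau tracer in 100 mM sodium acetate pH 7; 20 uM heparin triggers fibrillization at 37 C over 6 hr; FP gives the signal.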
# PNC assembly inh = perinucleolar compartment assembly inhibition. activity change (PNC), negative = inhibition, % at 10 µM. 140,000 compounds, 3.1% hits. AID 2417. PC3M PTB-GFP, PNC prevalence imaging, 16 h; active compounds read low;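 active = readout at or below -70, meaning at least 70% loss of cells showing the perinucleolar compartment, a nuclear body marking cancer cells; inconclusive = readout between -30 and a set limit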;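 also: plate controls were DMSO wells for no effect and camptothecin positive control wells for full effect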
#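 PC3M cells stably expressing PTB-GFP, 750–1000 cells/well, treated 16 h at 37 °C with compound (23 nl of library stock), in duplicate. After paraformaldehyde fixation and Hoechst stain, imaged at 20x; PNC prevalence scored by image analysis.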
# Tau fluor counter = counter-screen for tau fibril formation inhibitors. tau K18 P301L Alexa594 fluorescence, heparin fibrillization. Potency, µM (top dose mostly 57.7 µM), inactives show at the highest dose activity change, negative = decrease. 280,000 compounds, 0.93% hits; also: potency is read from the fitted curve at half-maximal effect; nearly all actives have a fitted effect of over 55% in size
#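 Human tau K18 P301L (15 uM unlabeled, 0.24 uM Alexa 594-labeled) in 100 mM sodium acetate pH 7 with 20 uM heparin, 6 hr at 37 C. ThT 30 uM added, 1 hr ambient; Alexa 594 FP and total fluorescence read at 555/632 nm.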
# TR SRC2 fluor cs = alters Texas Red total fluorescence, flagging assay interference | TRb/SRC2 Texas Red total fluorescence interference | Potency, µM (doses to about 106 µM), without a hit: at the top dose fluorescence change, negative = quenching | 280,000 compounds, 0.29% hits | AID 1479; active = well fitted curve in either direction with a large enough effect; inconclusive = small, poorly fitted or top-dose-only effect; also: potency is read from the fitted curve at half-maximal effect
#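 Human TRβ ligand-binding domain (0.6 uM) and Texas Red SRC2 peptide (20 nM) in Tris buffer with 1 uM T3 and 5% DMSO were incubated with pinned compound for 5 hr at ambient temperature. Total fluorescence was computed as S + 2P (555/632 nm).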
# TRb SRC2 PPI = inhibitors of human thyroid hormone receptor beta-SRC2 interaction | TRbeta-SRC2 peptide binding, fluorescence polarization; receptor liganded with 1 µM T3 | 280,000 compounds, 0.065% hits | AID 1469 | Potency, µM (top dose mostly 106 µM), inactives show at the highest dose activity change, negative = inhibition, most hits filed as inhibitors;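 also: potency is read from the fitted curve at half-maximal effect; plate controls were bound peptide for no effect and peptide without receptor for full effect; nearly all actives have a fitted effect of over 50% in size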
# Target sequence (P10828 whole entry, looked up): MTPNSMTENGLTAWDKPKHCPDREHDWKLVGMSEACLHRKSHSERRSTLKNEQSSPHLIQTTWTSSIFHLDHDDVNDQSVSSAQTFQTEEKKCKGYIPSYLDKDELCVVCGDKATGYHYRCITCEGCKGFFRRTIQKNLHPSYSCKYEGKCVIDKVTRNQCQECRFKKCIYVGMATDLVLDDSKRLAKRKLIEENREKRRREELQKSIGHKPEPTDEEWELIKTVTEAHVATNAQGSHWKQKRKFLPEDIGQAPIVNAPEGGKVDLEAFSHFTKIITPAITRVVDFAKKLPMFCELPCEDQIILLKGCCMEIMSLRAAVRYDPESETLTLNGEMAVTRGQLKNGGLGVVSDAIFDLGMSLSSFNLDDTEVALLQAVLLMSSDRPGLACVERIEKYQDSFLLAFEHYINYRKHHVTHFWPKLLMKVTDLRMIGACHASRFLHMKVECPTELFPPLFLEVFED
#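 Fluorescence polarization of 20 nM Texas Red SRC2 peptide (20-aa NR interaction domain) bound to 0.6 uM human TRb ligand-binding domain, with 1 uM T3, after 5 hr at ambient temperature; inhibition seen as decreased polarization.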
# Tau ThT inhib = inhibitors of human tau fibril formation, thioflavin T binding | 270,000 compounds, 2.1% hits | P10636 | Potency, µM (series often up to 57.4 µM), without a hit: at the highest dose activity, negative = inhibition, hits mostly inhibitors | recombinant tau K18 P301L, heparin-induced fibrillization, ThT fluorescence; also: potency is read from the fitted curve at half-maximal effect; nearly all actives have a fitted effect of over 55% in size
#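 Using a mix of unlabeled (15 uM) and Alexa 594-labeled (0.24 uM) tau K18 P301L, heparin-triggered fibrillization over 6 hr at 37 C was scored by ThT fluorescence.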
# Active calls of the source: *; u = inconclusive; x = no result shown; [ ] = dose if it differs, or a comment. Only some compounds are listed: those with a hit (about 4.6% of all), similar ones and a draw of the others. Unless noted, calls follow the shape of the dose curve; as a rule, active = well fitted curve in the direction sought with a large enough effect; inconclusive = small, poorly fitted or top-dose-only effect, or another doubt; inactive = no such curve, though single readings can be large; an effect the other way counts as inactive or inconclusive. Unless noted, % is scaled to controls: 0 for no effect and ±100 for the full control effect.
SMILES,Tau fibril FP,PNC assembly inh,Tau fluor counter,TR SRC2 fluor cs,TRb SRC2 PPI,Tau ThT inhib
O=C(NCc1ccccc1F)C1CCCN(C(=O)NC2CCCCC2)C1 (stereo not drawn),-5%,-124*,-2%,-6%,5%,-2%
Cc1cc(Nc2ccccc2)nc(NCc2ccccc2)n1,u,u,18µM*[quencher],-4%,1%,-10%
COc1ccc(C2c3c(n[nH]c3C)CC(C)(O)C2C(C)=O)cc1OC (stereo not drawn),9%,9,-9%,-1%,-7%,-9%
N#CC1=C(S)N=C(N)C(c2nc(-c3ccccc3)cs2)C12CCCC2 (stereo not drawn),u,u,u,0%,-19%,28µM*
O=C(N/N=C/c1cccc([N+](=O)[O-])c1)C1COc2ccccc2O1 (stereo not drawn),2%,x,-11%,0%,0%,-9%
COc1ccc(/C=C2\SC(=S)NC2=O)cc1OS(=O)(=O)c1ccc(NC(C)=O)cc1,12%,x,-26%,-13%,11%,13µM*
Clc1ccc(/C=N/NC2=Nc3cccc4cccc2c34)cc1,12%,19,-23%,3%,-3%,2.8µM*
COc1ccc(C/C(O)=C(\C#N)c2nc3ccccc3s2)cc1,0%,u,-22%,-7%,-4%,u
Oc1ccc(Nc2nc(-c3ccc(Cl)cc3)cs2)cc1,u,x,7.9µM*[quencher],-23%,-1%,4µM*
COc1cc(/C=C2\SC(c3ccc(C)cc3)=NC2=O)cc(OC)c1OC,u,12,-27%,0%,-6%,14µM*
CNC(=O)CSc1nnc(-c2cccnc2)n1CCc1ccccc1,-1%,-15,-4%,-8%,-6%,0%
Cc1nnc2n1NC(c1ccc(Cl)cc1)C(C(=O)N(C)C1CCCCC1)S2 (stereo not drawn),1%,16,1%,4%,-2%,-1%
CCOc1cc(/C=C2\C(=O)N(CCc3ccc(OC)c(OC)c3)C(C)=C2C(=O)OC)ccc1O,u,37,u,3%,0%,28µM*
O=C(NCCCn1ccnc1)Nc1cccc2ccccc12,-10%,-100*,-9%,-2%,-7%,-11%
CN(C)c1cccc(OC2C=CC(C#Cc3ccccc3)OC2CO)c1 (stereo not drawn),6%[11.6 µM],x,u,3%[11.2 µM],2%[11.2 µM],u
COc1ccc(-c2nc(C#N)c(NCCc3ccccc3)o2)cc1,9%,-100*,u,-8%,-7%,u
Nc1ccc(-c2ccc(N)c(O)c2)cc1O,x,x,x,-23%,7%,x
Clc1ccc(/C=C/c2nc3ccccc3[nH]2)c(Cl)c1,u,12,u,-3%,3%,-9%
O=C(NCc1ccccn1)c1cc(-c2ccccc2Cl)nc2ccccc12,8%,-88*,17%,-2%,8%,14%
CC(=O)c1ccc(S(=O)(=O)N2CCCC2)cc1,-8%,2,-14%,-6%,-4%,u
COc1ccc2nc3oc(C(=O)N4CCN(c5cccc(Cl)c5)CC4)cc3cc2c1,11%,-87*,-18%,1%,4%,u
Cc1ccc(S(=O)(=O)Cc2ccc(C(=O)NCc3ccc4c(c3)OCO4)o2)cc1,0%,-107*,-13%,-2%,12%,-6%
COc1cc(/C=C(\C#N)c2nc3c(s2)CCCC3)ccc1O,4%,-28,14µM*[quencher],-4%,-20%,11µM*
CNC(=S)N/N=C/c1ccc(-c2ccc(Cl)c([N+](=O)[O-])c2)o1,-13%,x,u,-3%,-2%,u
COc1ccc(C2=NN3C(=O)c4c(ccc(OC)c4OC)C3C2)cc1 (stereo not drawn),6%,13,-7%,-2%,-3%,u
SMILES,Tau fibril FP,PNC assembly inh,Tau fluor counter,TR SRC2 fluor cs,TRb SRC2 PPI,Tau ThT inhib
Cc1ccc2c(c1)c1c(c(=O)n(-c3ccccc3C)c(=O)n1CC(=O)N1CCCC1)n2C,2%,x,-3%,-2%,-5%,3%
CCOC(=O)c1c(NC(=O)CSc2nnc(CNc3ccc(Cl)cc3)o2)sc(C)c1C,18%,-107*,-30%,2%,-1%,-16%
COc1ccc(C(=O)c2no[n+]([O-])c2C(=O)c2ccc(OC)cc2)cc1,u,16,-28%,-3%,4%,18µM*
CSc1ncc(Cl)c(C(=O)Nc2ccc(S(=O)(=O)N3CCOCC3)cc2)n1,-11%,-12,-16%,-3%,0%,-9%
CC(C)c1ccc(S(=O)(=O)c2ccc(NN)cc2)cc1,4%,x,u,1%,7%,u
O=C(COc1ncnc2c1cnn2-c1ccccc1)Nc1ccc(S(=O)(=O)N2CCCCC2)cc1,18µM*,-7,u,2%,1%,5%
CCC(=O)Nc1ccc(S(=O)(=O)Nc2ccc(Cl)nn2)cc1,1%,-80*,12%,-2%[53 µM],0%[53 µM],16%
CCOC(=O)c1c(-c2ccccc2)csc1NC(=O)/C(C#N)=C/c1ccc(OC)c(OC)c1,8%,6,-2%,0%,3%,-7%
Cc1ccc(CNC(=O)CSCc2ccccc2F)cc1,1%,x,-9%,1%,-1%,-9%
Cc1ccccc1NC(=S)NC(NC(=O)c1ccco1)C(Cl)(Cl)Cl (stereo not drawn),3%,-120*,0%,-11%,-3%,3%
Cc1ccccc1NC(=S)NC(NC(=O)COc1ccccc1)C(Cl)(Cl)Cl (stereo not drawn),u,-22,-19%,-5%,0%,14µM*
Cc1ccc(C2NC(=O)c3c(sc4c3CCN(C)C4)N2)s1 (stereo not drawn),u,9,-14%,28%,-23%,14µM*
Cn1c(CC(=O)Nc2ccccc2)n[nH]c1=S,-1%[2.34 µM],x,9%[2.34 µM],3%,0%,-3%
CC(=O)Nc1ccc(S(=O)(=O)NCc2ccc(C)cc2)cc1,-4%,-110*,-7%,3%,-10%,-7%
OCCNC(=S)NCCc1ccccc1,-1%,10,6%,1%,-2%,3%
CCN1C(=O)/C(=C/C2=Cc3ccccc3OC2C)SC1=S (stereo not drawn),1%,x,u,-3%,0%,13µM*
O=S(=O)(CCn1cccc1)CCn1cccc1,7%,-100*,4%,-6%,-2%,-2%
Cc1cc(N2CCC(C(=O)NC3CCCCC3)CC2)nc(-c2ccccc2)n1,0%,u,-4%,2%,-23%,-16%
O=C(O)C1C2CC2CN1C(=O)c1ccc(Cl)cc1 (stereo not drawn),5%,x,2%,-6%,-1%,0%
CCOC(=O)c1c(S(=O)(=O)N2CCCC(C(=O)N(C)Cc3ccccc3)C2)c(C)n(C)c1C (stereo not drawn),0%,x,-8%,-4%,-2%,1%
